Screens (PubChem)
Only some compounds are listed: those with a hit (about 12% of all), similar ones and a draw of the others.
CHX counter: counter-screen for Shiga toxin inhibitors: cycloheximide protein synthesis inhibition | 300,000 tested, 12% active | max response, % | cell reporter, cycloheximide protein synthesis inhibition counterscreen; in the data active means max response mostly above about 13%, no sharp cut-off; inactive means mostly below about 14%; further: read at 38.3 µM for the half of the compounds with a filed dose
Shiga inhibitor: blocks Shiga toxin action in Vero cells | Vero cells, Shiga toxin protein synthesis inhibition reporter | 290,000 tested, 9.2% active | inhibition, % at 38.7 µM; in the data active means inhibition mostly above about 28%, no sharp cut-off; inactive means mostly below about 43%
FMDV antiviral: antivirals against foot and mouth disease virus | Potency, µM (titrated, usually from 57.9 µM), usual class: inhibitors | FMDV antiviral cell-based qHTS | 410,000 tested, 1.2% active; calls by dose curve; tested in HEK293T cells; further: read-out not given here; nearly all actives have a fitted effect of over 45% in size
Sm TGR block: blocks Schistosoma mansoni thioredoxin glutathione reductase; Q962Y6; purified TGR, DTNB reduction, TNB absorbance 405 nm; Potency, µM (doses to about 114 µM), usual class: inhibitors; 360,000 tested, 3% active; AID 485364; active means well fitted inhibition curve with a large enough effect; inconclusive means small, poorly fitted or top-dose-only effect; inactive means no such curve, though single readings can be large or run the other way; further: nearly all actives have a fitted effect of over 60% in size
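TGR 20 nM + NADPH 100 uM (dispensed conc.), cpd preinc 15 min RT; start with NADPH (500 uM addition) then DTNB (15 mM addition). Kinetic TNB absorbance, 405 nm filter. Four-parameter Hill fit across titration.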
Large screens that a line does not name were inactive.

O=C(CSc1ccc2nnc(-c3ccncc3)n2n1)NCc1ccco1	Sm TGR block 3.16µM
O=C(CCN1C(=O)S/C(=C\c2ccccc2)C1=O)N1CCCCC1	CHX counter 27, Shiga inhibitor 75
COC(=O)c1ccc(COc2ccc(C)c(C)c2)o1	CHX counter 27, Shiga inhibitor 98
O=C(C1Cc2ccccc2CN1S(=O)(=O)c1cccs1)N1CCCCC1 (stereo not given)	CHX counter 9.5
O=C(CN1CCN(C(=O)c2ccco2)CC1)Nc1ccc(F)cc1F	CHX counter 24, Shiga inhibitor 36
Cc1noc(C)c1-c1ccc2ncnc(Nc3ccc(F)cc3)c2c1	none (no result: CHX counter, Shiga inhibitor, Sm TGR block)
CS(=O)(=O)N1CCc2cc(-c3csc(NC(=O)Cc4cccs4)n3)ccc21	FMDV antiviral 13µM
CCOc1ccc(S(=O)(=O)NCCc2c(C)[nH]c3c(Cl)cccc23)cc1C	none (no result: CHX counter, Shiga inhibitor)
Cc1ccc(NC(=O)c2nnn(Cc3cccc(C(F)(F)F)c3)c2N)c(C)c1	none (no result: CHX counter, Shiga inhibitor)
CCCCOc1ncnc2c1[nH]c1ccc(OCC)cc12	none
Cc1ccc(C(=O)CNc2ccc(C)cc2C)cc1	CHX counter 13.1 (no result: Shiga inhibitor)
O=C(Nc1ccccc1)OCCN1CCN(Cc2ccccc2)CCC1=O	none
O=c1c(O)c(-c2cc(O)c(O)c(O)c2)oc2cc(O)ccc12	none (no result: FMDV antiviral, Sm TGR block)
CCCc1cc(C(=O)Nc2sc(C)c(CC)c2C#N)no1	CHX counter 13
COc1ccccc1-c1nnc2n1N=C(c1c(OC)cccc1OC)CS2	none (no result: FMDV antiviral, Sm TGR block)
CCC(=O)N1CCN(c2nc3c(C)cccc3s2)CC1	none (no result: CHX counter, Shiga inhibitor)
Cc1nc(NC(=O)c2ccc(Br)s2)sc1C(=O)N(C)C	CHX counter 44, Shiga inhibitor 50
Cc1ccc(CN2CCN(/N=C/C=C/c3ccccc3[N+](=O)[O-])CC2)cc1	none
CCc1ccccc1Nc1nn2c(=O)c3ccc(C(=O)NCCCOC(C)C)cc3nc2s1	none (no result: CHX counter, Shiga inhibitor)
CC(=O)c1c(C)[nH]c(C(=O)Nc2ccccn2)c1C	CHX counter 44, Shiga inhibitor 52
N#Cc1ccc(-c2ccc(C3Nc4ccccc4C(=O)N3O)o2)cc1 (stereo not given)	Sm TGR block 5.01µM (no result: CHX counter, Shiga inhibitor)
O=c1cnc2cnc(N3CCOCC3)nc2n1Cc1ccc(F)cc1	none (no result: CHX counter, Shiga inhibitor, Sm TGR block)
Cc1ccc(C)n1-c1nccc(-c2cccs2)n1	none
Cc1ccc(C)c(N=Cc2c(O)c3ccccc3oc2=O)c1	none (no result: Shiga inhibitor)
COc1ccc(CNC(=O)c2ccc3ccccc3n2)cc1	CHX counter 26
COC(=O)c1ccc(Cc2ccc(C(=O)OC)o2)o1	none (no result: FMDV antiviral)
CC1=CC(=O)C(C(C)C)=C/C1=N\OC(=O)c1cccc2nc(C)oc12	FMDV antiviral inconclusive
CCCn1c(=NC(=O)CS(=O)(=O)c2ccccc2)sc2cc(S(C)(=O)=O)ccc21	none (no result: CHX counter, Shiga inhibitor)
Cc1ccccc1-c1nnc(CS(=O)(=O)c2ccccc2)o1	CHX counter 43, Shiga inhibitor 61
